KB-3-1 tox: qHTS assay for MDR1-selective chemotherapeutics: Primary screen using the parental adenocarcinoma cell KB-3-1; KB-3-1 viability, CellTiter-Glo ATP luminescence, 72 h; Potency, µM (titrated, usually from 46.1 µM), hits mostly cytotoxic; 400,000 tested, 1.4% active; note: % is set by controls: 0 for no effect and ±100 for the full control effect; nearly all actives have a fitted effect of over 60% in size
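Using CellTiter-Glo luminescence, growth of non-resistant KB-3-1 adenocarcinoma cells is assessed 72 h after pin-tool compound addition at 37 °C. Normalized responses across the concentration series yield fitted curves.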
MCF10A rereplic: A quantitative high throughput screen for small molecules that induce DNA re-replication in MCF 10a normal breast cells; Potency, µM (highest dose often 46.1 µM), inactives show at the highest dose activity, positive = re-replication, hits mostly activators; MCF 10A DNA re-replication, Hoechst nuclear intensity, 48 h; 350,000 tested, 2.9% active; AID 624296, 2012; note: % of control where 0% means no effect; nearly all actives have a fitted effect of over 50% in size
VP16 counter: VP16 counterscreen qHTS for inhibitors of ROR gamma transcriptional activity; Drosophila S2 Gal4-VP16 UAS-luciferase, luminescence, 20 h; Potency, µM (series often up to 53.6 µM), for inactives: at the highest dose activity, negative = inhibition, most hits filed as inhibitors; 310,000 tested, 3.5% active; AID 2546, 2010;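 note: Gal4-VP16 expression switched on by copper sulfate through the metallothionein promoter; % is set by controls: 0 for no effect and ±100 for the full control effect; nearly all actives have a fitted effect of over 50% in size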
SW480 rereplic: A quantitative high throughput screen for small molecules that induce DNA re-replication in SW480 colon adenocarcinoma cells; SW480 DNA re-replication, Hoechst DNA content imaging, 48 h; 340,000 tested, 1.8% active; Potency, µM (titrated, usually from 46.1 µM), for inactives: top-dose re-replication activation, hits mostly activators; AID 624297, 2012; note: % of control where 0% means no effect; nearly all actives have a fitted effect of over 55% in size
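Quantitative HTS format with DMSO vehicle controls; 48 hr drug incubation at 37 C, then 40 min Hoechst staining and scanning imager measurement at 405 nm excitation.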
RORgamma inh: qHTS for inhibitors of ROR gamma transcriptional activity | Drosophila S2 Gal4-RORgamma UAS-luciferase reporter, 20 h | 310,000 tested, 5.4% active | AID 2551, 2010 | Nuclear receptor ROR-gamma (Mus musculus), P51450 | Potency, µM (highest dose often 53.6 µM), without a hit: at the top dose activity change, negative = inhibition, most hits filed as inhibitors; note: % is set by controls: 0 for no effect and ±100 for the full control effect; nearly all actives have a fitted effect of over 60% in size
Target sequence (P51450 whole entry, looked up, the tested form may be a part): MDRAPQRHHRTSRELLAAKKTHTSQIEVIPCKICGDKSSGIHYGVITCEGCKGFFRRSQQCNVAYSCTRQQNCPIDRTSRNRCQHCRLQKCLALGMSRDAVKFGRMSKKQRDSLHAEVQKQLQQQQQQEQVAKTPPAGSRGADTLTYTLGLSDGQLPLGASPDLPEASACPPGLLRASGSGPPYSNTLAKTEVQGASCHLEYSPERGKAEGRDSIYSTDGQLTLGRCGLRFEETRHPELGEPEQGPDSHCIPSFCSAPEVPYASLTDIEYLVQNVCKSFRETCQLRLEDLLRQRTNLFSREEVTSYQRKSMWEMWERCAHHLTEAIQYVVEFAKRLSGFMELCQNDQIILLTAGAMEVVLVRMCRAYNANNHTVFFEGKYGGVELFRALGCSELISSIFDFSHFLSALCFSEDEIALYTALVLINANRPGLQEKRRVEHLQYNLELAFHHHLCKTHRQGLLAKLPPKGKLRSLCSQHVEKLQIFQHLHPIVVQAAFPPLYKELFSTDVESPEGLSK
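Stable Schneider cell line, Gal4 DNA-binding domain fused to ROR gamma, UAS-luciferase. Cmpd 1 hr RT → CuSO4 700 uM final → 20 hr RT → luciferase reagent 10 min → luminescence.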
KB-V1 MDR tox: qHTS assay for MDR1-selective chemotherapeutics: Primary screen using the drug-selected MDR subline cells KB-V1. KB-V1 MDR cells viability, CellTiter-Glo, 72 h. Potency, µM (titrated, usually from 46.1 µM), usual class: cytotoxic. 400,000 tested, 3.4% active. AID 1347076, 2019; note: % is set by controls: 0 for no effect and ±100 for the full control effect; nearly all actives have a fitted effect of over 60% in size
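Following 72 h at 37 degrees C with compound, KB-V1 cell viability was read by CellTiter-Glo luminescence, medium being phenol-red-free DMEM plus 10% FBS; concentration-response parameters came from normalized, curve-fitted qHTS data.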
* hit, by the source's call; ! = a repeat was not active; [ ] = remark or other dose. Hits are enriched below; roughly 10% of the tested compounds scored in any of these assays. Calls come from the whole dose curve; as a rule, active = well fitted curve in the direction sought with a large enough effect; inconclusive = small, poorly fitted or top-dose-only effect, or another doubt; inactive = no such curve, though single readings can be large; an effect the other way counts as inactive or inconclusive. Potency is the fitted concentration of half-maximal effect.

CC1=CC2OC3CC4OC(=O)C=CC=CC(C(C)O)OCC(O)C5(C)OC5C(=O)OCC2(CC1O)C4(C)C31CO1 (stereo not drawn) was read as KB-3-1 tox 0.015µM*, MCF10A rereplic 16%, SW480 rereplic 15% and KB-V1 MDR tox inconclusive.
For Cc1coc2c1CCC(C)C2 (stereo not drawn) the results were VP16 counter 0% and RORgamma inh -14%.
`Cc1ccc(O)c(C(CCN(C(C)C)C(C)C)c2ccccc2)c1` (stereo not drawn) gave VP16 counter 4% and RORgamma inh -12%.
COc1cc(/C=C/[N+](=O)[O-])ccc1OC(=O)c1cccnc1 was read as KB-3-1 tox inactive, MCF10A rereplic -4%, VP16 counter 3.5µM*, SW480 rereplic -22%, RORgamma inh 6.3µM* and KB-V1 MDR tox inconclusive.
For COc1cc([N+](=O)[O-])c2ncccc2c1[N+](=O)[O-] the results were KB-3-1 tox inconclusive and KB-V1 MDR tox 16µM*.
Screening c1ccc2c(CCN3CCCCC3)c[nH]c2c1 returned KB-3-1 tox inactive and KB-V1 MDR tox inactive.
For COC(=O)[C@H]1[C@H]2C[C@@H]3c4[nH]c5cc(OC)ccc5c4CCN3C[C@H]2C[C@@H](OC(=O)/C=C/c2cc(OC)c(OC)c(OC)c2)[C@@H]1OC the results were KB-3-1 tox inactive, MCF10A rereplic 5.8µM*, SW480 rereplic 18µM* and KB-V1 MDR tox inactive.
Screening CC(O)(CS(=O)(=O)c1ccccc1)C(=O)Nc1cccc(C(F)(F)F)c1 (stereo not drawn) returned KB-3-1 tox inactive, MCF10A rereplic -7%, VP16 counter 2%, SW480 rereplic 4%, RORgamma inh 28% and KB-V1 MDR tox 21µM*.
`CC1CC[C@]2(NC1)OC1CC3C4CC=C5CC(O)CC[C@@]5(C)C4CC[C@]3(C)C1C2C` (stereo partly drawn) gave VP16 counter -12% and RORgamma inh -38%.
For O=C(O)c1[nH]c(=O)[nH]c(=O)c1F the results were KB-3-1 tox 7.3µM*, MCF10A rereplic -5%, VP16 counter -14%, SW480 rereplic -6%, RORgamma inh -6% and KB-V1 MDR tox inactive.
Cc1noc(C)c1C(=O)N1CCC[C@@]2(CCN(CC(C)C)C2)C1 was read as VP16 counter -6% and RORgamma inh 1%.
`COc1cc(/C=C2\C[C@H]3[C@@H]4CC=C5C[C@@H](N6CCCC6)CC[C@]5(C)[C@H]4CC[C@]3(C)[C@H]2O)cc(OC)c1OC` gave KB-3-1 tox inactive, MCF10A rereplic inconclusive, SW480 rereplic 20% and KB-V1 MDR tox 2.9µM*.
COc1ccc2c(c1)c(CCN1CCOCC1)c(C)n2C(=O)c1cccc(Cl)c1Cl was read as VP16 counter -11% and RORgamma inh -4%.
`O=C(c1cccs1)c1cn(Cc2ccccc2Cl)c2ccccc12` gave KB-3-1 tox inactive, MCF10A rereplic 17%, VP16 counter 6%, SW480 rereplic -5%, RORgamma inh -3% and KB-V1 MDR tox 7.3µM*.
For C[C@@H](Cc1cccc(C(F)(F)F)c1)NCCCc1ccccc1 the results were VP16 counter -11% and RORgamma inh 22µM*.
Screening CCOC(=O)c1ccc(N=C(CC)c2c(O)n(C)c(=O)n(C)c2=O)cc1 returned KB-3-1 tox inactive, MCF10A rereplic -1%, VP16 counter 10%, SW480 rereplic -3%, RORgamma inh 24% and KB-V1 MDR tox inactive.
For Cc1cccc(N2C(=O)NC(=O)/C(=C/c3ccc([N+](=O)[O-])o3)C2=O)c1 the results were KB-3-1 tox inactive, MCF10A rereplic 6%, VP16 counter inconclusive, SW480 rereplic -19%, RORgamma inh 4% and KB-V1 MDR tox inactive.
CC(Cc1ccccc1Sc1ccccc1)N(C)C (stereo not drawn) was read as KB-3-1 tox inactive, MCF10A rereplic 9%, VP16 counter -3%, SW480 rereplic inconclusive, RORgamma inh -8% and KB-V1 MDR tox inactive.
For Cc1cccc(N=Nc2ccc(N(C)C)cc2)c1 the results were KB-3-1 tox inactive, MCF10A rereplic -9%, VP16 counter 13µM*, SW480 rereplic 2%, RORgamma inh 7.9µM* and KB-V1 MDR tox inactive.
For c1ccc(CN2CCC3(CCNCC3)CC2)cc1 the results were VP16 counter -2% and RORgamma inh -15%.
CC(C)c1cccc(C(C)C)c1OCCn1ccnc1 was read as KB-3-1 tox inactive, MCF10A rereplic -1%, VP16 counter inconclusive, SW480 rereplic inconclusive, RORgamma inh 22µM* and KB-V1 MDR tox 23µM*.
`Cc1nc2ccc(Nc3nc4cc(S(=O)(=O)N5CCOCC5)ccc4o3)cc2s1` gave KB-3-1 tox inactive, MCF10A rereplic inconclusive, VP16 counter -1%, SW480 rereplic 18µM*, RORgamma inh -1% and KB-V1 MDR tox inactive.
`CCN(CCCl)c1cc(CN(C)C)cc(NC(=O)c2ccc(C(=O)Nc3cc(CN(C)C)cc(N(CC)CCCl)c3)cc2)c1` gave KB-3-1 tox 0.52µM*, MCF10A rereplic 14%, SW480 rereplic inconclusive and KB-V1 MDR tox inactive.
COc1c(C)cc(C(=O)C2CCCN(Cc3ccccn3)C2)cc1C (stereo not drawn) was read as KB-3-1 tox inactive, MCF10A rereplic inconclusive, VP16 counter 10µM*, SW480 rereplic -1%, RORgamma inh 2µM* and KB-V1 MDR tox inactive.
Screening C=C1C(=O)[C@@]23C[C@H]4[C@@H]5[C@@]6(C)CCC[C@@]57[C@@H]2[C@@H](O)[C@@H]1C[C@H]3[C@H]7N4C6 returned KB-3-1 tox inconclusive, MCF10A rereplic 15µM*, SW480 rereplic inconclusive and KB-V1 MDR tox inactive.
For Cn1cc(C(=O)OCC(=O)Nc2ccccc2Cl)c2ccccc21 the results were KB-3-1 tox inactive, MCF10A rereplic 19%, SW480 rereplic inconclusive and KB-V1 MDR tox inactive.
Cc1ccc(-c2cc(C(F)F)n3ncc(C(=O)N4CCc5ccccc5C4)c3n2)cc1 was read as KB-3-1 tox inactive, MCF10A rereplic inconclusive, VP16 counter -2%, SW480 rereplic 18µM*, RORgamma inh 1% and KB-V1 MDR tox inconclusive.
For COC1CC2C=C(C)C=CC=CC(=O)NC(c3ccccc3)CC=CCCC(O)CC(=O)C2=C1O (stereo not drawn) the results were KB-3-1 tox 5.8µM* and KB-V1 MDR tox 5.8µM*.
